Source: PubChem BioAssay

Assay: growth suppression of yeast trafficking mutant, preliminary HTS, modulators of trafficking downstream of Golgi apparatus project, 1536-format plate, OD 615 nm (AID 637)
Conditions: yeast transport mutant growth, absorbance 615 nm, 18 h; hits give high values; in the data active = inhibition above about 30%; inactive = the rest

inhibition, inactive:
CCOC(=O)c1sc2ncn(/N=C/N(C)C)c(=O)c2c1C 4.68%, O=C(c1ccco1)N1CCN(C(=O)c2cc3c(s2)-c2ccccc2OC3)CC1 -1.64%, Cn1c(-c2ccccc2)c(CCO)c2ccccc21 -2.9%, CC(C)(C)OC(=O)N1CCCC1C(=O)N1CCc2ccccc21 (centres undefined) -3.81%, Fc1ccc(C(c2nnnn2Cc2ccco2)N2CCN(C3CCCCC3)CC2)cc1 (centres undefined) 21.9%, Cc1c(C(=O)NCc2cccnc2)oc2ccc(S(=O)(=O)N3CCCCC3)cc12 4.1%, COc1ccc(-c2cc(C(=O)NCCc3ccccc3)no2)cc1OC -12.7%, O=C(NCc1ccccc1)C1CCN(S(=O)(=O)N2CCCCCC2)CC1 -6.23%, CC1(C)CC(=O)C(CC2=C(O)CC(C)(C)CC2=O)=C(O)C1 -4%, Cn1c(=O)c2c(nc(SCC(=O)NCc3ccco3)n2C)n(C)c1=O -4.76%, COc1ccc(-c2noc(-c3cc(Cl)ccc3Cl)n2)cc1OC -4.52%, CCn1c(=O)cc(SCC(=O)NCCN2CCN(Cc3ccccc3)CC2)c2ccccc21 -3.09%, CC(=O)Nc1cccc(NC(=O)c2oc3ccccc3c2C)c1 -1.43%, CN1CCN(c2oc(COc3ccc(-c4ccccc4)cc3)nc2C#N)CC1 0.79%, Clc1ccc2nc(N3CCCCC3)[nH]c2c1 2.79%, CN1CCc2nc(SCC(=O)Nc3ccc(F)cc3)c(C#N)cc2C1 4.1%, CCCCC(=O)NCCc1ccc(S(N)(=O)=O)cc1 2.62%, Cc1onc(-c2c(Cl)cccc2Cl)c1C(=O)N1CCc2ccccc21 2.74%, Cc1ccc(S(=O)(=O)NCCCCC(NC(=O)OC(C)(C)C)C(=O)O)cc1 (centres undefined) (tested in a mixture with another compound) 8.52%, N#CC1=C(N)SC(N)=C(C#N)C1c1ccc(C(F)(F)F)cc1 0.82%, C=Cn1c(C(=O)O)cc(CC)c1-c1ccccc1 -7.42%, Cc1nc2cccc(C(=O)NC3CCCCC3)c2o1 7.05%, O=C(CCn1nc(-c2ccc(Cl)cc2)ccc1=O)N1CCN(c2ccccn2)CC1 -3.87%, COc1ccc(-c2nnc(SCC#N)o2)cc1 0.65%
